The full list was thinned out, with hits kept by preference.
Methyltransferases = Primary Screen for Target Class Profiling of Small Molecule Inhibitors of Methyltransferases. 3.9% of 25,000 active. purified enzyme, MTase-Glo SAH luminescence; active compounds read low. calls only at 40 µM; call rule not given here
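Each enzyme was reacted with SAM and its substrate, with compounds tested once at 40 uM; SAH formed was read by MTase-Glo luminescence.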
* = called active by the depositor; i = inactive; + = active, no number; ! = not confirmed by another sample. On the % scale 0 is the no-effect control and ±100 the full control effect.

SMILES	Methyltransferases
COc1ccc(OC)c2c1cc1n2CC(C)(C(=O)NC2CCCCC2)N(Cc2ccccc2C)C1=O (configuration not stated)	i
Cc1ccc(CNC(=O)c2cc3n(n2)CC(C)(C(=O)NC2CCCC2)N(C)C3=O)cc1 (configuration not stated)	i
CC(C)c1cc(CNc2nc(Nc3cc(C4CC4)[nH]n3)cc(N3CCN(C)CC3)n2)on1	+
CCCCOc1ccc(C(=O)Nc2ccc(F)cc2F)cc1	i
COc1cc2c(cc1O)CC[C@@H]1[C@@H]2CC[C@]2(C)[C@@H](O)CC[C@@H]12	+
Cc1ccc(Cn2nc3n(C)c(=O)c4ccc(C(=O)NCC(C)C)cc4n3c2=O)cc1	i
Cc1cccc(-c2[nH]c(CNc3ccccc3F)nc2-c2ccc3ncnn3c2)n1	i
O=c1c2ccccc2n2c(SCc3ccccc3F)nnc2n1Cc1ccc(F)cc1	i
COc1cc(NC(=O)Cn2nc3n(Cc4ccc(C)cc4)c(=O)c4ccccc4n3c2=O)cc(OC)c1	i
O=C(O[C@@H]1O[C@H](CO)[C@@H](O)[C@H](O)[C@H]1O)c1c(O)cc(O)cc1/C=C/c1ccccc1	+
CNC(=O)[C@@H]1C[C@H](n2cc(CNS(=O)(=O)c3cc(C)ccc3F)nn2)CN1	i
CC1(C(=O)NC2CCCC2)Cn2c(ccc2-c2ccco2)C(=O)N1Cc1cccc(Br)c1 (configuration not stated)	i
O=C(NC1CCCCC1)c1ccc2c(=O)nc3c(-c4cccc(F)c4)n[nH]n3c2c1	i
CC1CCCCC1NC(=O)C1(C)Cn2c(nc3ccccc32)C(=O)N1CCc1ccc(Cl)cc1 (configuration not stated)	i
CC1=CC(=O)C2C(C)(C)CCC[C@]2(C)[C@H]1CC[C@H](C)CC(=O)O (some centres not stated)	i
COc1ccc2c(c1)N1C(=O)C[C@@]34C=CC[N@+]5([O-])CC[C@H]2[C@H](CC3)[C@@]145	i
Cc1cc(O)c(-c2ccc([C@@H](C)CN(C)C)cc2)c2c1[nH]c(=O)c1sccc12	+
O=C(NCc1ccc(Oc2ccccc2)cc1)c1nc(-c2cc(Br)c(O)c(Br)c2)no1	+
CCOC(=O)c1cc2n(n1)CC(C)(C(=O)NC1CCCCCC1)N(c1ccc(C)cc1)C2=O (configuration not stated)	i
O=C(CCn1ccc2cc(S(=O)(=O)N3CCCC3)ccc21)NCc1ccc(Cl)cc1	i
CCC(C)NC(=O)c1ccc2c(=O)n(C)c3nn(CC(=O)NCc4ccccc4)c(=O)n3c2c1 (configuration not stated)	i
C/C=C/c1ccc2c(c1)[C@@H](C)[C@H](c1ccc(O)cc1)O2	+
Nc1nc(Nc2ccc3c(c2)CCC(N2CCCC2)CC3)nn1-c1cc2c(nn1)-c1ccccc1CCC2 (configuration not stated)	+
Oc1ccc2ccccc2c1SSc1c(O)ccc2ccccc12	+
Cc1ccc(C(=O)Cn2nc3n(CCC(C)C)c(=O)c4ccc(C(=O)NC(C)C)cc4n3c2=O)cc1	i
SMILES	Methyltransferases
CC(C)CC(=O)OC[C@H]1O[C@@](COC(=O)CC(C)C)(O[C@H]2O[C@H](CO)[C@@H](O)[C@H](O)[C@H]2OC(=O)CC(C)C)[C@@H](OC(=O)CC(C)C)[C@@H]1O	i
COc1cccc(CN2C(=O)c3ccc(-c4ccccc4)n3CC2(C)C(=O)NC2CCCCC2)c1 (configuration not stated)	i
COc1ccc(NC(=O)N2CCn3cccc3C2C(C)C)cc1OC (configuration not stated)	i
Cc1ccc2c(c1)C=Cc1cc(C)ccc1C2c1cn(Cc2ccc(C(=O)Nc3nn[nH]n3)o2)c(=O)[nH]c1=S	+
COc1cc2ncnc(Nc3cccc(Cl)c3)c2cc1OC	+
Cc1ccccc1Cn1nc2n(Cc3ccccc3)c(=O)c3ccccc3n2c1=O	i
COc1ccc(NC(=O)CSc2nnc3n(CC(C)C)c(=O)c4ccccc4n23)cc1OC	i
Cc1ccc(NC(=O)CSc2nnc3n(CCCOC(C)C)c(=O)c4ccccc4n23)cc1C	i
Cc1cccc(N2CCN(C(=O)c3ccc4c(=O)[nH]c5c(C(=O)NC6CCCC6)sc(=S)n5c4c3)CC2)c1C	i
CC(=O)Nc1c2n(c3ccc(F)cc13)CC(C)(C(=O)NCCC(C)C)N(C1CCCCCC1)C2=O (configuration not stated)	i
C[C@H]1[C@H](C)CC[C@]2(C(=O)O)CC[C@]3(C)C(=CC[C@@H]4[C@@]5(C)C[C@@H](O)[C@H](O)[C@@](C)(CO)[C@@H]5CC[C@]43C)[C@H]12	i
O=C(O)C1(Cc2cccc(Nc3nccs3)n2)CCC(Oc2cccc(Cl)c2F)CC1 (configuration not stated)	+!
COCc1c(O)c(C(=O)O)c(C)c2c1OC(=O)c1c(C)cc(O)c(CO)c1O2	+
COc1ccc2[nH]cc(C(=O)Cn3nc4n(Cc5ccc(F)cc5)c(=O)c5ccccc5n4c3=O)c2c1	i
COc1ccccc1CN1C(=O)c2ccc(-c3ccccc3)n2CC1(C)C(=O)NC1CCC(C)CC1 (configuration not stated)	i
C[C@@H]1CN(c2c(F)c(F)c3c(=O)c(C(=O)O)cn(C4CC4)c3c2F)C[C@H](C)N1	i
CCC1Oc2ccc(Cl)cc2N(CC(=O)Nc2ccc3c(c2)C(=O)N(C)C2=NCCN23)C1=O (configuration not stated)	i
OC[C@H]1O[C@@H](O[C@H]2[C@H](OCc3ccccc3)O[C@H](CO[C@@H]3OC[C@@H](O)[C@H](O)[C@H]3O)[C@@H](O)[C@@H]2O)[C@H](O)[C@@H](O)[C@@H]1O	i
COc1cccc(CN2C(=O)c3cc4sccc4n3CC2(C)C(=O)NC2CCCCCCC2)c1 (configuration not stated)	i
c1ccc(Nc2cc3c(cn2)NCCN(Cc2cccs2)C3)cc1	i
CCOC(=O)c1cc2n(n1)CC(C)(C(=O)NCc1ccccc1)N(Cc1ccccc1Cl)C2=O (configuration not stated)	i
CCCn1c(=O)c2cc(Cl)ccc2n2c(=O)n(CC(=O)N3CCN(c4ccc(F)cc4)CC3)nc12	i
CCCn1c(=O)c2ccc(C(=O)NC(C)C)cc2n2c(=O)n(CC(=O)c3cccc(Cl)c3)nc12	i
CC1(C(=O)NC2CCCC2)Cn2c(c(-n3cccc3)c3ccccc32)C(=O)N1Cc1cccnc1 (configuration not stated)	i
CC(C)CCn1c(=O)c2ccccc2n2c(CCC(=O)NCCCN3CCN(c4ccccc4F)CC3)nnc12	i
SMILES	Methyltransferases
Cc1cc(O)c2c(c1)C(=O)c1cc(O)cc(O)c1C2=O	+
Cc1ccc(NC(=O)N2CCC(n3c(C)cnc3-c3cccnc3)C2)cc1C (configuration not stated)	i
S=c1ssc2c1CCC2	+
COC(=O)c1ncn2c1C(=O)N(Cc1ccccc1Cl)C(C)(C(=O)NCc1ccccc1OC)C2 (configuration not stated)	i
Cc1ccsc1CCNC(=O)Cn1c(=O)oc2cc(S(=O)(=O)N3CCCC3)ccc21	+
C[C@@H]1CC[C@]2(C(=O)O)CC[C@]3(C)C(=CCC4[C@@]5(C)C[C@@H](O)[C@H](O)[C@@](C)(CO)C5CC[C@]43C)C2[C@H]1C (some centres not stated)	i

Screening data deposited in PubChem BioAssay by National Center for Advancing Translational Sciences (NCATS).
